Our source for the Potency values is PubChem BioAssay (Tox21).

The structures appear in SMILES notation. Results filed as inconclusive are left out. Active and inactive are the calls of the source. Unless noted, the call rests on the fitted dose curve; in most records, active means well fitted curve in the direction sought with a large enough effect in the repeat runs; inconclusive means weak or mixed curves; inactive means no such curve, though single readings can be large; an effect the other way counts as inactive or inconclusive.

Assay [1] is described as follows: qHTS assay for small molecule agonists of the p53 signaling pathway (AID 651631; calls by dose curve; further: nearly all actives have a fitted effect of over 15% in size; further: potency means the concentration at half of the fitted maximal effect). Put shortly: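 Agonist mode screen using a stably integrated beta-lactamase gene under p53 response elements in HCT-116 cells. Compound exposure lasts 16 h at 37 °C; fluorescence intensity is measured following 2 h FRET substrate loading.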
For orientation: qHTS replaces the single test concentration by a dilution series.

A short description of assay [2]: qHTS assay for small molecules that induce genotoxicity in human embryonic kidney cells expressing luciferase-tagged ATAD5 (AID 651632). Further: nearly all actives have a fitted effect of over 15% in size. Put shortly:
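Test compounds were delivered by pin tool onto HEK293T reporter cells (2,000/well) expressing ATAD5 fused to luciferase. After 16 hr at 37C, 5% CO2, Amplite was added for 30 min at room temperature and luminescence was measured.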

Assay [3] can be described thus: qHTS assay for small molecule agonists of the p53 signaling pathway - cell viability (AID 651633; calls by dose curve;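 further: p53RE-bla HCT reporter cells with a stable beta-lactamase p53 reporter; series mostly up to about 83 µM; nearly all actives have a fitted effect of over 30% in size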). The procedure, abridged: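 Viability counter-read: CellTiter-Glo luminescence (30 min, room temperature) in the same p53RE-bla plates. These plates had been exposed to compounds for 16 h at 37 C.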
The nature of assay [4]: qHTS assay for small molecules that induce genotoxicity in human embryonic kidney cells expressing luciferase-tagged ATAD5 - cell viability (AID 651634; calls by dose curve; further: nearly all actives have a fitted effect of over 25% in size). Put shortly: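 Quantitative high-throughput format. HEK293T cells expressing ATAD5 fused to luciferase were plated at 2,000 cells/well and treated 15.5 hr with compound versus DMSO. Viability was determined by fluorescent live-cell protease substrate, 30 min at 37C.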

Assay [5] can be described thus: qHTS assay for small molecule disruptors of the mitochondrial membrane potential - cell viability (AID 720634; calls by dose curve;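 further: human HepG2 liver cancer cells; series mostly up to about 83 µM; nearly all actives have a fitted effect of over 20% in size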). Put shortly: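 Same-well counter-screen: following the MMP dye addition, CellTiter-Glo was added to 1 hr compound-treated HepG2 cells and luminescence read after 30 min at room temperature.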
Assay [6] can be described thus: qHTS assay for small molecule disruptors of the mitochondrial membrane potential (AID 720635). Further: potency means the concentration at half of the fitted maximal effect. The procedure, abridged: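 Mitochondrial membrane potential tracked with Mito-MPS dye, red aggregates (ex 540/em 590 nm) against green monomers (ex 490/em 535 nm). Compound treatment 1 hr at 37C, dye 30 min in HepG2.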
Assay [7] is described as follows: qHTS assay to test for compound auto fluorescence at 590 nm (red) in HepG2 cells (AID 720674). Put shortly: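 Red autofluorescence (Ex/Em 540/590 nm, Rose Bengal sodium equivalents) was measured in HepG2 cells, 2,000 per well in MEM plus 10% FBS, plated overnight at 37 C. Readings were taken 1 hr after adding 23 nL compound or DMSO, at 37 C and 5% CO2.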
Assay [8] in a line: qHTS assay to test for compound auto fluorescence at 535 nm (green) in HepG2 cells (AID 720675).
Assay [9] in a line: qHTS assay to test for compound auto fluorescence at 460 nm (blue) in HEK293 cells (AID 720678). Put shortly: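 Auto fluorescence in the blue band was quantified as triamterene equivalency. HEK293 cells were seeded at 2,000/well, dosed after a 4-5 hr attachment, and kept overnight at 37C before the 405/460 nm reading.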
The nature of assay [10]: qHTS assay to test for compound auto fluorescence at 590 nm (red) in HEK293 cells (AID 720679). Put shortly:
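Autofluorescence equivalency to Rose Bengal sodium, 540/590nm, in HEK293 cells exposed overnight to 23 nL compound per well.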

Turning to `CC(C)CN(C[C@@H](O)[C@H](Cc1ccccc1)NC(=O)O[C@@H]1CCOC1)S(=O)(=O)c1ccc(N)cc1`, the Potency result in assay [1], in assay [2], in [3], in assay [4], in [5] and in assay [6] was “inactive” throughout. For the same compound, the Potency entry in assay [7], in [8], in assay [9] and in assay [10] was “inactive” throughout.
In the case of `COC1=C(C(=O)O)N2C(=O)[C@@H](NC(=O)[C@H](N)C3=CCC=CC3)[C@H]2SC1`, the Potency result in assay [1], in assay [2], in [3], in assay [4], in [5] and in [6] was “inactive” throughout. Also, the Potency entry in assay [7], in assay [8], in assay [9] and in assay [10] was “inactive” in each case.
In the case of `CCC(c1ccccc1)c1noc(CCN(CC)CC)n1` (stereo not given), the Potency result in assay [1], in [2], in assay [3], in [4], in assay [5] and in assay [6] was “inactive” throughout. Moreover, the Potency entry in [7], in [8], in [9] and in assay [10] was “inactive” throughout.
Consider `CC1(C)S[C@@H]2[C@H](NC(=O)Cc3ccccc3)C(=O)N2[C@H]1C(=O)O`, for which the Potency result in [1], in [2], in assay [3], in assay [4], in assay [5] and in assay [6] was “inactive” each time. The Potency entry in assay [7], in assay [8], in assay [9] and in [10] was “inactive” in each case.
For the compound `CCCCCCCCCCCCCCCCCCCCCC(=O)Nc1ccn([C@@H]2O[C@H](CO)[C@@H](O)[C@@H]2O)c(=O)n1`, the Potency in [1] is 11.9 µM (active). For the same compound, the Potency entry in [2], in assay [3], in assay [4], in assay [5], in assay [6] and in [7] was “inactive” throughout. In addition, the Potency entry in assay [8], in assay [9] and in [10] was “inactive” throughout.
In the case of `Cc1c(N)nc(C(CC(N)=O)NCC(N)C(N)=O)nc1C(=O)NC(C(=O)NC(C)C(O)C(C)C(=O)NC(C(=O)NCCc1nc(-c2nc(C(=O)NCCCN[C@@H](C)c3ccccc3)cs2)cs1)C(C)O)C(O[C@@H]1O[C@@H](CO)[C@@H](O)[C@H](O)[C@@H]1O[C@H]1O[C@H](CO)[C@@H](O)[C@H](OC(N)=O)[C@@H]1O)c1cnc[nH]1` (stereo not given in full), in assay [1], the Potency is 0.15 µM (active). The Potency entry in assay [2], in assay [3], in [4], in assay [5], in assay [6] and in [7] was “inactive” each time. The Potency entry in assay [8], in assay [9] and in [10] was “inactive” in each case.
Regarding `O=C(OCCO)c1ccccc1O`, the Potency entry in [1], in [2], in [3], in assay [4], in assay [5] and in assay [6] was “inactive” each time. Also, the Potency result in assay [7], in [8], in assay [9] and in assay [10] was “inactive” each time.
For `C[N+](C)(CCCCCC[N+](C)(C)C1c2ccccc2-c2ccccc21)C1c2ccccc2-c2ccccc21`, the Potency entry in assay [1], in assay [2], in assay [3], in assay [4], in assay [5] and in assay [6] was “inactive” throughout. Moreover, the Potency result in [7], in [8], in [9] and in assay [10] was “inactive” in each case.
Turning to `CCCC(CCC)C(N)=O`, the Potency entry in assay [1], in assay [2], in [3], in [4], in [5] and in assay [6] was “inactive” each time. Further, the Potency entry in [7], in [8], in [9] and in assay [10] was “inactive” throughout.
For `COC(=O)[C@H]1[C@H]2C[C@@H]3c4[nH]c5cc(OC)ccc5c4CCN3C[C@H]2C[C@@H](OC(=O)/C=C/c2cc(OC)c(OC)c(OC)c2)[C@@H]1OC`, the Potency result in assay [1], in [2], in [3], in assay [4], in [5] and in assay [6] was “inactive” throughout. Besides, the Potency entry in [7], in [8], in [9] and in assay [10] was “inactive” throughout.
On to `CCOC(=O)[C@H](CCc1ccccc1)N[C@H]1CCCN2CCC[C@@H](C(=O)O)N2C1=O`, for which the Potency entry in assay [1], in [2], in assay [3], in assay [4], in assay [5] and in assay [6] was “inactive” each time. Further, the Potency entry in assay [7], in [8], in assay [9] and in assay [10] was “inactive” throughout.
Take `NC(=O)Oc1ccc(Cc2ccccc2)cc1`: the Potency result in [1], in assay [2], in [3], in assay [4], in assay [5] and in assay [7] was “inactive” each time. For the same compound, the Potency entry in assay [8], in assay [9] and in [10] was “inactive” each time. In addition, the Potency in assay [6] is 21.1 µM (active).
For the compound `CCC(CN)CC(C)CCNCC(O)CNCC(C)CC(CC)CN` (stereo not given), the Potency entry in assay [1], in assay [2], in assay [3], in assay [4], in assay [5] and in assay [6] was “inactive” in each case. For the same compound, the Potency entry in assay [7], in assay [8], in assay [9] and in assay [10] was “inactive” throughout.
On to `C[C@@H]1C/C=C/C=C/C=C/C=C/[C@H](O[C@@H]2O[C@H](C)[C@@H](O)[C@H](N)[C@@H]2O)C[C@@H]2O[C@](O)(C[C@@H](O)C[C@H]3O[C@@H]3/C=C/C(=O)O1)C[C@H](O)[C@H]2C(=O)O`, for which the Potency result in assay [1], in assay [2], in assay [3], in assay [4], in assay [5] and in assay [6] was “inactive” throughout. For the same compound, the Potency entry in [7], in assay [8], in assay [9] and in assay [10] was “inactive” in each case.
For the compound `CN1C(=O)CN2CCc3ccccc3C2c2cc(Cl)ccc21` (stereo not given), the Potency in assay [1] was 29.8 µM (active). Also, the Potency entry in [2], in [3], in assay [4], in [5], in assay [6] and in assay [7] was “inactive” each time. Besides, the Potency entry in assay [8], in assay [9] and in assay [10] was “inactive” in each case.
As for `Cc1onc(-c2ccccc2)c1C(=O)N[C@@H]1C(=O)N2[C@@H]1SC(C)(C)[C@@H]2C(=O)O`, the Potency result in assay [1], in assay [2], in [3], in assay [4], in assay [5] and in assay [6] was “inactive” in each case. Also, the Potency entry in [7], in assay [8], in [9] and in assay [10] was “inactive” each time.
On to `CC(=O)OC[C@H]1O[C@@H](O[C@H]2[C@H](O)[C@@H](OC(=O)c3ccccc3C(=O)O)[C@H](O)O[C@@H]2COC(C)=O)[C@H](O)[C@@H](OC(=O)c2ccccc2C(=O)O)[C@@H]1O`, for which the Potency entry in [1], in [2], in assay [3], in assay [4], in assay [5] and in assay [6] was “inactive” each time. Also, the Potency entry in assay [7], in [8], in [9] and in [10] was “inactive” each time.
